For part of these data: Results with a measured potency or affinity are listed apart. The source made the active and inactive calls.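 The calls were made as follows, unless noted: active = calcium signal ratio cut to more than 3 SD under the fully stimulated control mean yet still positive, in both repeats and the primary screen; inactive = the rest.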
Experiments:
[1] = test system: TRPC4 beta (transient receptor potential cation channel C4), mouse; experiment: activators of mouse TRPC4 channel, confirmation, cell-based, Fluo4 calcium, HEK293 TRPC4beta/mu-opioid, duplicates, 10 µM (AID 2426;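 active = fluorescence ratio normalized to control raised more than 50% in primary screen plus both repeat runs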); settings: Fluo4 calcium fluorescence, at 10 µM; stronger effect = higher value
[2] = test system: transient receptor potential cation channel C4 beta (TRPC4), mouse; experiment: activators of mouse TRPC4 channel, confirmation, cell-based, second round, Fluo4, HEK293 TRPC4beta/mu-opioid, 1 µM (AID 2461;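 active = primary screen active and over 50% activation in each of two duplicate runs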); settings: Fluo4 calcium fluorescence, at 1 µM; stronger effect = higher value
[3] = test system: TRPC4 (transient receptor potential cation channel C4 beta), mouse; experiment: positive allosteric modulators of mouse TRPC4, confirmation, cell-based, second round, Fluo-4, HEK293 TRPC4beta/mu-opioid, 1 µM (AID 2554;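 active = primary screen hit whose fluorescence ratio, in both repeats, exceeds the weak agonist control mean by 3 SD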); settings: DAMGO EC20, Fluo-4 calcium flux, at 1 µM; stronger effect = higher value
[4] = test system: TRPC4 beta (transient receptor potential cation channel C4), mouse; experiment: positive allosteric modulators of mouse TRPC4, confirmation, cell-based, Fluo-4, HEK293 TRPC4beta/mu-opioid (AID 2555;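 active = primary screen hit whose calcium fluorescence ratio, in both repeats, exceeds the weak agonist control mean by 3 SD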); settings: DAMGO EC20, Fluo-4 calcium flux, at 10 µM; stronger effect = higher value
[5] = target: Short transient receptor potential channel 4 (Mus musculus) (UniProt Q9QUQ5); experiment: inhibitors of mouse TRPC4 channel, confirmation, cell-based, Fluo4, HEK293 TRPC4beta/mu-opioid (AID 2636;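 active = calcium signal cut by more than 3 SD below the full-agonist control yet still positive, in both repeats and the earlier primary screen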); settings: DAMGO, Fluo4 calcium flux, at 10 µM; stronger effect = higher value
[6] = target: Short transient receptor potential channel 4 (Mus musculus) (UniProt Q9QUQ5); experiment: inhibitors of mouse TRPC4 channel, confirmation, cell-based, second round, Fluo4, HEK293 TRPC4beta/mu-opioid, 1 µM (AID 2637); settings: Fluo4 calcium flux, DAMGO, at 1 µM; stronger effect = higher value;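 as to inhibition: percent of integrated ratio relative to wells lacking test compound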
[7] = target: Short transient receptor potential channel 4 (Mus musculus) (UniProt Q9QUQ5); experiment: mouse TRPC4 channel activators, dose response, cell-based, HEK293 TRPC4/mu-opioid, Fluo-4 calcium (AID 434937;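 active = primary screen activator hit with a dose response curve and TRPC4 channel activation at any tested dose; inactive = no activation, no dose response, or not a primary hit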)
[8] = target: Short transient receptor potential channel 4 (Mus musculus) (UniProt Q9QUQ5); experiment: TRPC4 positive allosteric modulators, dose response, cell-based, HEK293 TRPC4/mu-opioid, Fluo-4 calcium, EC20 DAMGO (AID 434941;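 active = earlier screen potentiator hit that boosts the TRPC4 ion channel at some dose, with a dose response; inactive = no potentiation, no dose response, or not a prior hit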;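 also: calcium entry triggered by an EC20 dose of DAMGO at the co-expressed mu-opioid receptor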)
[9] = target: Short transient receptor potential channel 6 (Mus musculus) (UniProt Q61143); experiment: inhibition of mouse TRPC6 channel, confirmation, selectivity assay for TRPC4 inhibitor project, cell-based, HEK293, membrane potential dye, duplicate (AID 434948;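 active = active in primary screen and both duplicates, each dropping signal beyond three positive-control SD with fluorescence still positive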); settings: HEK293 TRPC6, membrane potential dye fluorescence, at 10 µM, stimulated with maximal-effect acetylcholine; stronger effect = higher value
[10] = target: Short transient receptor potential channel 6 (Mus musculus) (UniProt Q61143); experiment: activation of mouse TRPC6 channel, confirmation, selectivity assay for TRPC4 activator project, cell-based, HEK293, membrane potential dye, duplicate (AID 434950;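 active = membrane potential signal rise above negative control mean plus 3 SD in both duplicates, also active in the earlier TRPC4 screen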); settings: HEK293 TRPC6, membrane potential fluorescence, at 10 µM; stronger effect = higher value
[11] = target: Short transient receptor potential channel 6 (Mus musculus) (UniProt Q61143); experiment: TRPC6 potentiation by TRPC4 potentiator hits, confirmation, selectivity assay for TRPC4 potentiator project, HEK293 cells, membrane potential dye, duplicate (AID 434952;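 active = compound raising the membrane signal above positive-control mean plus 3 SD in both repeats, and a primary screen hit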); settings: HEK293 TRPC6, membrane potential dye fluorescence, at 10 µM, maximal acetylcholine added after compound; stronger effect = higher value
[12] = target: Short transient receptor potential channel 4 (Mus musculus) (UniProt Q9QUQ5); experiment: calcium flux activators in TRPC4/5HT1a cells, counter-screen for TRPC4 activator project, cell-based, second counter screen, HEK293 TRPC4/5HT1a, Fluo-4 (AID 434977;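 active = calcium signal rise above buffer-control mean plus 5 SD in both duplicates, and also a hit in the primary screen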); settings: Fluo-4 calcium flux, at 10 µM; stronger effect = higher value
[13] = calcium flux inhibitors in TRPC4/5HT1a cells, confirmation, counter-screen for TRPC4 inhibitor project, cell-based, second counter screen, HEK293 TRPC4/5HT1a, Fluo-4 (AID 434978;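 active = primary screen active whose calcium signal fell more than 3 SD beyond the full-serotonin control mean in both duplicate plates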); settings: Fluo-4 calcium flux, at 10 µM, serotonin added to trigger calcium flux; stronger effect = higher value
[14] = test system: TRPC4 (mouse), co-expressed with 5HT1a in HEK293; experiment: calcium flux potentiators in TRPC4/5HT1a cells, confirmation, counter-screen for TRPC4 potentiator project, cell-based, second counter screen, HEK293 TRPC4/5HT1a, Fluo-4 (AID 434979;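 active = signal rise over 3 SD above mean of control wells given weak agonist, in both repeats and first screen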); settings: Fluo-4 calcium flux, at 10 µM, serotonin added at its EC20 dose; stronger effect = higher value
[15] = calcium flux activation in mu-opioid HEK293 cells, confirmation, counter-screen for TRPC4 activator project, cell-based, HEK293 mu-opioid receptor line (AID 449723;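 active = hit in primary screen, with calcium signal over 5 SD above buffer well mean in both duplicates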;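 also: counter screen cells carry the mu-opioid receptor alone and lack TRPC4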); settings: Fluo-4 calcium fluorescence, at 10 µM; stronger effect = higher value
[16] = calcium flux enhancement in mu-opioid HEK293 cells, confirmation, counter-screen for TRPC4 allosteric potentiator project, cell-based, HEK293 mu-opioid receptor line (AID 449724;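 active = calcium signal rise more than 3 SD above the low-dose agonist control mean, in both duplicate plates and the primary screen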); settings: Fluo-4 calcium flux, at 10 µM, compound added before EC20 DAMGO stimulus; stronger effect = higher value

Measured: inhibition

Short transient receptor potential channel 6 (Mus musculus), sequence (Q61143 whole entry, looked up): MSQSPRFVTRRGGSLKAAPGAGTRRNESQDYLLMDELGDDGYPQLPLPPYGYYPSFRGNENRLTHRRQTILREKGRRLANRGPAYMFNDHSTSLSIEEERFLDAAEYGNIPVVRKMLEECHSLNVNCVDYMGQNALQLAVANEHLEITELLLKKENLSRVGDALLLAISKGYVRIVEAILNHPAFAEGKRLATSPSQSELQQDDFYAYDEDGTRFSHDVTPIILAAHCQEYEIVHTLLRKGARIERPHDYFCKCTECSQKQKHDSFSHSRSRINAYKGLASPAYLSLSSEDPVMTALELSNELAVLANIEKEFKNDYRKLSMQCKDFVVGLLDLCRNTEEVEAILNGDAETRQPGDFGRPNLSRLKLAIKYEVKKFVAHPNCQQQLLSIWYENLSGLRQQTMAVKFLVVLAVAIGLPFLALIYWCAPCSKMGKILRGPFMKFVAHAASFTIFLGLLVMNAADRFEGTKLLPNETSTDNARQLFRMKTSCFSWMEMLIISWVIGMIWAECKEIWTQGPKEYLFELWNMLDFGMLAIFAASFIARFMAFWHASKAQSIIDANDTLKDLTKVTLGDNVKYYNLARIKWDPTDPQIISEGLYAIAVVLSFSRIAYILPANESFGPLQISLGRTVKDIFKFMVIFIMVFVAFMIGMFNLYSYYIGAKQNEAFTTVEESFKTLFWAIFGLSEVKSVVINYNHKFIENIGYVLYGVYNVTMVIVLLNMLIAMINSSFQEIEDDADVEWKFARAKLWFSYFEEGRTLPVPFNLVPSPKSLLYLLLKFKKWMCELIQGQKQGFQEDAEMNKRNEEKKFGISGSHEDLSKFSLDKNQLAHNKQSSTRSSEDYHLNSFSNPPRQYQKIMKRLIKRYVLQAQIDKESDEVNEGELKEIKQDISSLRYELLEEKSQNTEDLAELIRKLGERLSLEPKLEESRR
Short transient receptor potential channel 4 (Mus musculus), sequence (Q9QUQ5 whole entry, looked up): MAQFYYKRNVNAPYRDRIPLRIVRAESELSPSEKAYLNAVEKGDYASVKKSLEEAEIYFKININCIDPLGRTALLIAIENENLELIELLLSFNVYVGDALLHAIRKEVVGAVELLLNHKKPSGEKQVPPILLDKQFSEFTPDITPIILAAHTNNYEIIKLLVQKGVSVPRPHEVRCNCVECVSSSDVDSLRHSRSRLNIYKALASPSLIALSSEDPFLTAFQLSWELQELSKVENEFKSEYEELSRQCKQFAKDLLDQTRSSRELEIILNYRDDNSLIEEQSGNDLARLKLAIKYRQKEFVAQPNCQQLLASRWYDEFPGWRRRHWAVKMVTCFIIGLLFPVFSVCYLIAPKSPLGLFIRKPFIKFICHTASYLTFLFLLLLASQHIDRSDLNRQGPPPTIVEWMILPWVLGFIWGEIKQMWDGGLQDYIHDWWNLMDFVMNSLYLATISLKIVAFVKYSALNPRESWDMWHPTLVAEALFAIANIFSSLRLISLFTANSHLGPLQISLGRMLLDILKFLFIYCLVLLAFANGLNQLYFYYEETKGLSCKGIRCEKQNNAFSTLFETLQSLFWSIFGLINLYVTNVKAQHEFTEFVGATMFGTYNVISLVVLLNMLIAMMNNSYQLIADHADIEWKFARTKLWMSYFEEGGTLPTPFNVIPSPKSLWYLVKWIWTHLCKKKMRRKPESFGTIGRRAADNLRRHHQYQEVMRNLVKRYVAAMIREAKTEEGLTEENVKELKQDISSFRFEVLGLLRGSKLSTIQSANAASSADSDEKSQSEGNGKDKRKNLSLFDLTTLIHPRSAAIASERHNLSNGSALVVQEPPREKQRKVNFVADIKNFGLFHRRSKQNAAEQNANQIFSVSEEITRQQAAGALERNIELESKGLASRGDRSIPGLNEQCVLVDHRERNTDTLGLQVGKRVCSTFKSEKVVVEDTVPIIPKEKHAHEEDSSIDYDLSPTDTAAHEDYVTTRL

CN1CCN(c2ccc(NC(=O)c3ccc(-c4ccc(Cl)cc4)o3)cc2)CC1
active: [5] 85% | [6] 58%
inactive: all other assays above

CCC(=O)N1CCc2cc(S(=O)(=O)NCCN3CCCCC3CC)ccc21 (stereo not given)
active: [5] 94% | [6] 59% | [13] 17.9%
inactive: all other assays above

CCOC(=O)C1(CCc2ccccc2)CCN(Cc2ccccn2)CC1
active: [5] 88%
inactive: all other assays above

COc1ccc(C(=O)Nc2nc(-c3cccs3)cs2)cc1
active: [5] 85% | [13] 36.4%
inactive: all other assays above

Cc1ccc(-n2cccn2)c(CN2CCCC(C(=O)c3ccc4c(c3)OCO4)C2)c1 (stereo not given)
active: [5] 53% | [9] 28% | [13] 38%
inactive: all other assays above

Cc1ccc(CNC(C)c2ccccc2)cc1 (stereo not given)
active: [5] 92% | [13] 30.6%
inactive: all other assays above

N#Cc1cccc2c1-c1ccccc1/C2=N/NC(N)=O
active: [5] 86% | [6] 81% | [13] 19.9%
inactive: all other assays above

Cc1cccc(NC(=O)CSc2nnc(-c3cc(C)n(-c4ccccc4)c3C)o2)c1C
active: [5] 78% | [13] 16.2%
inactive: all other assays above

COc1cc(CNC2CCCC2)c(Br)cc1OCc1ccccc1
active: [5] 87% | [13] 34.4%
inactive: all other assays above

O=C(CSc1nc2ccccc2c(=O)n1CCCO)N1CCc2ccccc21
active: [5] 94% | [6] 67% | [13] 13.1%
inactive: all other assays above

CCCn1nc([N+](=O)[O-])c(C(C#N)c2nc3ccccc3o2)c(Cl)c1=O (stereo not given)
active: [5] 96% | [9] 28% | [13] 39.9%
inactive: all other assays above

COc1ccc(CN(C(=O)c2snc(C(N)=O)c2N)C(CC(C)C)C(=O)NC2CCCCC2)cc1 (stereo not given)
active: [5] 82% | [13] 30.8%
inactive: all other assays above

O=C1Nc2cc(C(=O)NCCCN3CCOCC3)ccc2S/C1=C/c1ccccc1F
inactive: all assays above

CC1(c2ccccc2)CC(C)(C)N(C(=O)C2CCCO2)c2ccccc21 (stereo not given)
active: [5] 90% | [13] 38.3%
inactive: all other assays above

C=CCc1ccccc1OCC(O)CN1CCN(c2ccccc2OC)CC1 (stereo not given)
active: [5] 68% | [13] 13.1%
inactive: all other assays above
